These results are taken from PubChem BioAssay AID651958 (The Scripps Research Institute Molecular Screening Center, 2012).

As usually defined, the inhibition is the change of the read-out against control, counted positive when it falls.

Screen size: about 370,000 compounds; about 2,000 (0.54%) were called active. Cut-off read from the data, not from the text of the source: active = inhibition above about 30%; inactive = the rest. What follows is part of a selection rich in actives, with near analogues and random picks from the rest.

The experiment relates to Crimean-Congo hemorrhagic fever virus L polyprotein viral ovarian tumor (vOTU) protease domain. Nature of the experiment: CCHFV vOTU protease inhibitors, primary screen, biochemical, Pep-AMC substrate, fluorescence (AID 651958). Note: 0% = vehicle wells with enzyme and 100% = no enzyme wells. The settings on record: at 11.5 µM, stronger effect = higher value.
As to `CCCn1nc(Oc2nc(NC(C)C)nc(N(C)C)n2)ccc1=O`, the inhibition is -1.37% (inactive).

As to `CCNC(=S)N1CCN(c2ncccn2)CC1`, the inhibition was 43.8% (active).

`Cc1ccnc(NS(=O)(=O)c2ccc(NC(=O)c3ccc(S(=O)(=O)N(C)C)cc3)cc2)n1`: the inhibition was -12.8% (inactive).

For the compound `O=C(COc1ccc(Cl)cc1)N1CCN(c2cccc(C(F)(F)F)c2)CC1`, the inhibition is 32.4% (active).

For the compound `CC(C)N1CCC(NC(=O)Nc2ccccc2)CC1`, the inhibition is -6.34% (inactive).

For the compound `COc1ccc(NC(=O)NN2CCN(C)CC2)c(OC)c1`, the inhibition is 4.34% (inactive).

`OCc1nc(CO)n(Cc2ccccc2)n1`: the inhibition was -7.04% (inactive).

With `Cc1cc(=O)[nH]c(SCC(=O)Nc2ccc(Cl)cc2C)n1`, the inhibition is -2.3% (inactive).

Regarding `Cc1cc(C(=O)N/N=C/c2ccc(O)c([N+](=O)[O-])c2)c(C)n1-c1ccc(F)cc1`, the inhibition is 45.6% (active).

With `Cc1ccc(-c2nnc(SCC(=O)Nc3ccc(Oc4ccccc4)cc3)n2Cc2ccco2)cc1`, the inhibition is 6.1% (inactive).

Take `Cc1cn(C)c(=O)n(C)c1=O`: the inhibition was -10.2% (inactive).

Turning to `Cc1ccc(S(=O)(=O)N2CCC(=O)N([C@H](COCc3ccccc3)C(C)C)CC2)cc1`, the inhibition is 3.62% (inactive).

On to `O=C1NC(c2ccc(-c3ccccc3[N+](=O)[O-])o2)C(C(=O)c2ccc(Cl)cc2)C(O)(C(F)(F)F)N1` (stereo not given), for which the inhibition was 38.5% (active).

Consider `CCN(CC)C(=O)C1=C(C)N(Cc2ccc(F)cc2)C(=O)C(CC(=O)NCc2cccc3ccccc23)C1` (stereo not given), for which the inhibition is 1.88% (inactive).

Consider `Cc1ccc(NC(=O)COC(=O)C2C3CC4OC(=O)C2C4C3)cc1Cl` (stereo not given), for which the inhibition was 6.39% (inactive).

For the compound `Cc1ccc(NC(=O)CN(C)Cc2ccc(F)cc2)c([N+](=O)[O-])c1`, the inhibition is -3.76% (inactive).

Take `CN(CC(=O)Nc1ccccc1F)CC(=O)Nc1ccccc1Br`: the inhibition was -17.7% (inactive).

For the compound `CC(=O)Nc1ccc(SCC(=O)Nc2ccccc2Oc2ccccc2)cc1`, the inhibition was -1.09% (inactive).

`CN(Cc1c(F)cccc1Cl)C(=O)COC(=O)Cn1cnc2ccccc2c1=O`: the inhibition was -6.54% (inactive).

`CCN(CC)c1ccc(NC(=O)CN2C(=O)NC3(CCc4ccccc43)C2=O)cc1` (stereo not given): the inhibition is -2.95% (inactive).

Turning to `CSCCC(NC(=O)COc1ccccc1)C(=O)N(C)CC(=O)Nc1ccc(C)cc1` (stereo not given), the inhibition is 9.4% (inactive).

As to `Cc1oc2c(c1C(=O)N1CCOCC1)C(=O)c1ccccc1C2=O`, the inhibition is 70.8% (active).

Take `COc1ccc(S(=O)(=O)/N=C2\C=C(NS(=O)(=O)c3ccccc3)C(=O)c3ccccc32)cc1`: the inhibition was 65% (active).

As for `Cc1ccc(S(=O)(=O)N2[C@@H](c3ccc(Br)cc3)C(C(=O)O)=C[C@H]2CC2CCCC2)cc1`, the inhibition is 34.2% (active).

Turning to `Cc1ccc(-n2c(SCC(=O)Nc3cccc4ccccc34)nnc2-c2ccco2)cc1`, the inhibition was 7.16% (inactive).

As for `S=C(NCCc1ccccc1)N1CCn2cccc2C1c1ccncc1` (stereo not given), the inhibition is 20.5% (inactive).

Consider `Cc1ccc(S(=O)(=O)N(C)CC(=O)NCCc2c[nH]c3ccccc23)cc1`, for which the inhibition is 1.27% (inactive).

In the case of `COc1ccc(C(N)c2csc(NC(=O)Nc3cccc(C(F)(F)F)c3)n2)cc1` (stereo not given), the inhibition was 36.4% (active).

Consider `COc1cccc(NC(=O)Nc2nnc(N3CCCCC3C)s2)c1` (stereo not given), for which the inhibition was 8.79% (inactive).

On to `Cc1ccccc1CSc1nnc(-c2ccccc2)c(=O)[nH]1`, for which the inhibition is -2.29% (inactive).

For `CN(C)N1C(N)=C(C#N)C(c2ccc(Br)cc2)C2=C1CCCC2=O` (stereo not given), the inhibition is 35.1% (active).

Regarding `CCCCNS(=O)(=O)c1ccc2nc(SCC(=O)Nc3cc(C)cc(C)c3)[nH]c2c1`, the inhibition was 4.67% (inactive).

As for `CCOCCc1c(O)[nH]c(=S)[nH]c1=O`, the inhibition was 5.12% (inactive).

Regarding `Cc1cc(C(=O)COc2ccccc2[N+](=O)[O-])c(C)n1-c1cccc(S(=O)(=O)N2CCOCC2)c1`, the inhibition is 15.2% (inactive).

For `CCC(=O)N(C)C(c1ccccc1Cl)c1nnnn1-c1c(C)cccc1C` (stereo not given), the inhibition was -4.14% (inactive).

For the compound `CCC(C(=O)NCc1cccnc1)n1nc(C)c2sc3ccccc3c2c1=O` (stereo not given), the inhibition was -2% (inactive).

As to `Cn1c(CN2CCOCC2)nc2cc(NC(=O)c3ccc(Cl)cc3)ccc21`, the inhibition is -1.05% (inactive).

Take `COc1ccccc1C1CC(=O)n2c(nc(-c3ccccc3)c2-c2ccccc2)S1` (stereo not given): the inhibition was -11.5% (inactive).

With `COc1cc(CN2CCCC(C(=O)c3ccc(SC)cc3)C2)cc(Cl)c1O` (stereo not given), the inhibition was 2.91% (inactive).

`CC(C)c1ccc(OCC(=O)N2CCCN(C)CC2)cc1`: the inhibition is 7.24% (inactive).

For `COc1c(Br)cc2c(C)c(C(=O)N3CCOCC3)oc2c1Br`, the inhibition is -3.21% (inactive).

Take `NCCN1CCN2C(=O)CN(C(=O)c3ccccc3)CC12` (stereo not given): the inhibition is 12.1% (inactive).

Regarding `Cc1nc2ccccc2c(=O)n1-c1ccc(F)c(NC(=O)c2cccs2)c1`, the inhibition was -0.94% (inactive).

Consider `CCOC(=O)N1CCC(c2cc(=O)n(-c3ccccc3)[nH]2)CC1`, for which the inhibition is 71.1% (active).

For `CC(=O)N1Cc2cc(C(=O)NCc3cccc(F)c3)nc(-c3cccc(C4=CCCCC4)c3)c2[C@H]1CCO`, the inhibition was 9.9% (inactive).

Take `COc1ccccc1N=Nc1c(O)[nH]c(=S)[nH]c1=O`: the inhibition is 38.1% (active).

For the compound `Cn1c(=NC(=O)c2ccco2)sc2cccc(F)c21`, the inhibition was 5.27% (inactive).

As for `Cc1cc(Cl)c(S(=O)(=O)NCc2cccnc2)cc1OCC(N)=O`, the inhibition is -2.02% (inactive).

In the case of `O=[N+]([O-])c1cc(S(=O)(=O)Nc2cccc(Cl)c2)ccc1N=Nc1c(O)[nH]c2ccccc12`, the inhibition is -13% (inactive).

As for `CCN1CCN(CC(=O)c2cc(OC)c(OC)c(OC)c2)CC1`, the inhibition was -2.49% (inactive).
